Source: PubChem BioAssay AID1159580 (chemical genetic matrix, 2015)
“And” between values parts separate entries of the source, which are not always exact repeats. Identical values can stand only once. Hit rate of the full screen: of about 5,500 compounds, about 2,000 (36%) were called active. Another 18% or so got no clear call; they are omitted. The list shows a part of the results. Values without a mark were called inactive. No stated cut-off is given here; in the data, active means normalized growth mostly below about 0.91 (no sharp cut-off); inconclusive means no clear call, values can overlap the other calls; inactive means mostly above about 0.92.

Assay: chemical genetic growth profiling, strain panel (AID 1159580);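 further: tested at 20 µM; growth read once vehicle control cultures reached saturation at 30 °C; 1 = growth at the plate median or of vehicle wells; lower values mean less growth of the strain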
Conditions: S. cerevisiae deletion strains, growth OD

SMILES: CC1(C)C2CC[C@]3(C)C(C(=O)C=C4[C@@H]5C[C@@](C)(C(=O)O)CC[C@]5(C)CC[C@]43C)[C@@]2(C)CC[C@@H]1O (some centres not stated)
- normalized growth (locus YAL013W, strain DEP1, active compounds read low): 1.02
- normalized growth (locus YAL021C, strain ccr4, active compounds read low): 1.02
- normalized growth (locus YAL026C, strain drs2, active compounds read low): 0.999
- normalized growth (locus YAL030W, strain snc1, active compounds read low): 1
- normalized growth (locus YBL061C, strain skt5, active compounds read low): 1.02
- normalized growth (locus YBR009C, strain hhf1, active compounds read low): 0.93
- normalized growth (locus YBR021W, strain FUR4, active compounds read low): 0.961
- normalized growth (locus YBR023C, strain chs3, active compounds read low): 1.02
- normalized growth (locus YBR171W, strain sec66, active compounds read low): 1
- normalized growth (locus YBR229C, strain ROT2, active compounds read low): 1.06
- normalized growth (locus YBR231C, strain swc5, active compounds read low): 1.08
- normalized growth (locus YBR279W, strain paf1, active compounds read low): 1.03
- normalized growth (locus YCL011C, strain gbp2, active compounds read low): 0.988
- normalized growth (locus YCL016C, strain dcc1, active compounds read low): 1.03
- normalized growth (locus YCL029C, strain bik1, active compounds read low): 0.956
- normalized growth (locus YCL069W, strain vba3, active compounds read low): 1
- normalized growth (locus YCR088W, strain abp1, active compounds read low): 1.02
- normalized growth (locus YDL005C, strain med2, active compounds read low): 1.01
- normalized growth (locus YDL035C, strain GPR1, active compounds read low): 0.873
- normalized growth (locus YDL040C, strain nat1, active compounds read low): 1.03
- normalized growth (locus YDL074C, strain BRE1, active compounds read low): 1.02
- normalized growth (locus YDL101C, strain DUN1, active compounds read low): 1.02
- normalized growth (locus YDL185W, strain tfp1, active compounds read low): 1.04
- normalized growth (locus YDL192W, strain arf1, active compounds read low): 0.996
- normalized growth (locus YDR001C, strain nth1, active compounds read low): 1.01
- normalized growth (locus YDR069C, strain doa4, active compounds read low): 1
- normalized growth (locus YDR101C, strain arx1, active compounds read low): 0.98
- normalized growth (locus YDR137W, strain rgp1, active compounds read low): 0.879
- normalized growth (locus YDR159W, strain sac3, active compounds read low): 0.908
- normalized growth (locus YDR162C, strain NBP2, active compounds read low): 0.986
- normalized growth (locus YDR195W, strain ref2): 1.07
- normalized growth (locus YDR297W, strain sur2, active compounds read low): 0.978
- normalized growth (locus YDR318W, strain mcm21, active compounds read low): 0.997
- normalized growth (locus YDR334W, strain swr1, active compounds read low): 0.964
- normalized growth (locus YDR335W, strain msn5, active compounds read low): 1.01
- normalized growth (locus YDR388W, active compounds read low): 1.01
- normalized growth (locus YDR392W, strain spt3, active compounds read low): 1.02
- normalized growth (locus YDR502C, strain sam2, active compounds read low): 0.968
- normalized growth (locus YEL003W, strain gim4, active compounds read low): 0.932
- normalized growth (locus YEL037C, strain rad23, active compounds read low): 1
- normalized growth (locus YEL061C, strain CIN8 (second series), active compounds read low): 1.01
- normalized growth (locus YER015W, strain faa2, active compounds read low): 1.02
- normalized growth (locus YER016W, strain bim1, active compounds read low): 1.01
- normalized growth (locus YER110C, active compounds read low): 1.04
- normalized growth (locus YER111C, strain swi4, active compounds read low): 1.03
- normalized growth (locus YER155C, strain BEM2 (second series), active compounds read low): 1.13
- normalized growth (locus YER155C, strain BEM2, active compounds read low): 1.06
- normalized growth (locus YER167W, strain BCK2, active compounds read low): 1.07
- normalized growth (locus YFR010W, strain ubp6, active compounds read low): 0.943
- normalized growth (locus YGL078C, strain dbp3, active compounds read low): 0.907 (active)
- normalized growth (locus YGL086W, strain mad1, active compounds read low): 1.01
- normalized growth (locus YGL167C, strain pmr1, active compounds read low): 0.996
- normalized growth (locus YGL173C, strain kem1, active compounds read low): 0.876 (active)
- normalized growth (locus YGL227W, strain vid30, active compounds read low): 1.02
- normalized growth (locus YGL240W, strain doc1, active compounds read low): 0.986
- normalized growth (locus YGL248W, strain PDE1, active compounds read low): 0.985
- normalized growth (locus YGL253W, strain hxk2, active compounds read low): 1.02
- normalized growth (locus YGR078C, strain PAC10, active compounds read low): 1.02
- normalized growth (locus YGR135W, strain pre9, active compounds read low): 0.981
- normalized growth (locus YGR252W, strain gcn5, active compounds read low): 0.833
- normalized growth (locus YHR013C, strain ard1, active compounds read low): 1.1
- normalized growth (locus YHR027C, strain rpn1, active compounds read low): 0.956
- normalized growth (locus YHR030C, strain SLT2, active compounds read low): 1.07 and 0.991
- normalized growth (locus YHR079C, strain IRE1 (second series), active compounds read low): 1.02
- normalized growth (locus YHR079C, strain IRE1, active compounds read low): 0.973
- normalized growth (locus YHR094C, strain hxt1, active compounds read low): 1.03
- normalized growth (locus YHR129C, strain ARP1, active compounds read low): 1.07
- normalized growth (locus YHR142W, strain chs7, active compounds read low): 1.01
- normalized growth (locus YHR200W, strain rpn10, active compounds read low): 1.03
- normalized growth (locus YIL066C, strain RNR3, active compounds read low): 1.03
- normalized growth (locus YIL073C, strain SPO22, active compounds read low): 0.956
- normalized growth (locus YIL125W, strain kgd1, active compounds read low): 1.01
- normalized growth (locus YIR030C, strain dcg1, active compounds read low): 1.01
- normalized growth (locus YJL092W, strain hpr5, active compounds read low): 1.02
- normalized growth (locus YJL095W, strain BCK1 (second series), active compounds read low): 1.02
- normalized growth (locus YJL095W, strain BCK1, active compounds read low): 0.971 and 0.979
- normalized growth (locus YJL115W, strain asf1, active compounds read low): 1.01
- normalized growth (locus YJL129C, strain trk1, active compounds read low): 1.04
- normalized growth (locus YJL134W, strain LCB3, active compounds read low): 1.05
- normalized growth (locus YJL154C, strain vps35, active compounds read low): 1.01
- normalized growth (locus YJL164C, strain tpk1, active compounds read low): 0.946
- normalized growth (locus YJL166W, strain qcr8, active compounds read low): 0.974
- normalized growth (locus YJL168C, strain set2, active compounds read low): 1.03
- normalized growth (locus YJL187C, strain SWE1 (second series), active compounds read low): 1
- normalized growth (locus YJR043C, strain POL32, active compounds read low): 0.99
- normalized growth (locus YJR066W, strain TOR1, active compounds read low): 0.953
- normalized growth (locus YJR075W, strain HOC1, active compounds read low): 1.04
